Assay results: PubChem BioAssay
Active and inactive are the calls of the source.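 Rule for the calls, unless noted: active = GFP response above 150% of the DMSO level; inconclusive = fewer than 70 events counted for a yeast strain; inactive = the rest.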

Columns and labels:
[1] = RPL19A-GFP modulators, yeast TOR pathway, confirmation, cell-based, S. cerevisiae, flow cytometry, cherry picks, mother/daughter gates (AID 2270;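 active = GFP response below 50% of the DMSO control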); details: S. cerevisiae RPL19A-GFP strain, 3 h, at 10 µM, stronger effect = lower value, 100 = same GFP as DMSO wells
[2] = LAP4-GFP expression modulators in yeast, confirmation, cell-based, cherry picks, flow cytometry, mother/daughter gates (AID 2271;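 active = GFP response above 150% of the DMSO control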;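 note: ratio of sample to DMSO plate mean so 100% equals DMSO level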); details: S. cerevisiae LAP4-GFP strain, 3 h, at 10 µM, stronger effect = higher value, 100 means same as DMSO control
[3] = modulators of MEP2-GFP levels in yeast, confirmation, S. cerevisiae, flow cytometry GFP, cherry picks (AID 2272;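 active = GFP response above 150% of the DMSO control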;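 note: ratio of well signal to plate DMSO mean so 100% equals DMSO level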); details: S. cerevisiae MEP2-GFP strain, 3 h, at 10 µM, stronger effect = higher value
[4] = AGP1-GFP expression modulators, hit retest, confirmation, cell-based, flow cytometry, S. cerevisiae, cherry picks (AID 2273);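 note: median GFP channel fluorescence over the whole cell population gate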; details: S. cerevisiae AGP1-GFP strain, 3 h, at 10 µM
[5] = modulators of CIT2-GFP expression in yeast, confirmation, S. cerevisiae, GFP fusion, cherry picks, mother/daughter gates (AID 2274); details: S. cerevisiae CIT2-GFP strain, flow cytometry, 3 h, at 10 µM, stronger effect = higher value
[6] = measured here: daughter cell gate
[7] = measured here: mother cell gate
[8] = measured here: daughter cell gate response
[9] = measured here: mother cell gate response

Row | SMILES | GFP response vs DMSO [1] | GFP response vs DMSO [1, 6] [%] | GFP response vs DMSO [1, 7] [%] | GFP response relative to DMSO [2] | GFP response relative to DMSO [2, 8] [%] | GFP response relative to DMSO [2, 9] [%] | GFP response vs DMSO [3] | GFP response, % of DMSO [4] | GFP response, % of DMSO [5] | GFP response, % of DMSO [5, 6] [%] | GFP response, % of DMSO [5, 7] [%]
1 | OCC[n+]1ccc(/C=C/c2c[nH]c3ccccc23)cc1 | 108% (inactive) | 106 | 108 | 140% (inactive) | 143 | 141 | 164% (inactive) | 104% (inactive) | 141% (inactive) | 142 | 143
2 | O=S(=O)(/N=C(/Sc1ccccc1)c1ccccc1)c1ccccc1 | 92% (inactive) | 92.5 | 89.8 | 179% (active) | 152 | 180 | 106% (inactive) | 101% (inactive) | 84.7% (inactive) | 88.7 | 79.2
3 | O=C(c1cc([N+](=O)[O-])cc([N+](=O)[O-])c1)N(Cc1nnc(-c2ccccc2Cl)o1)C1CC1 | 102% (inactive) | 101 | 105 | 96.2% (inactive) | 97.2 | 99.3 | 102% (inactive) | 97.2% (inactive) | 107% (inactive) | 103 | 109
4 | COCCN(CCOC)S(=O)(=O)c1ccc(C(=O)Nc2nnc(C3CC3)o2)cc1 | 101% (inactive) | 99.8 | 101 | 93.8% (inactive) | 94.1 | 95.2 | 100% (inactive) | 101% (inactive) | 106% (inactive) | 105 | 106
5 | COc1ccc(CN2CCSc3sccc3C2=O)cc1 | 93.2% (inactive) | 90.7 | 93.9 | 110% (inactive) | 109 | 112 | 92.6% (inactive) | 97.3% (inactive) | 102% (inactive) | 103 | 102
6 | CC(C)(C)c1cc(C(c2cccnc2)N2CCN(CCO)CC2)cc(C(C)(C)C)c1O (stereo unspecified) | 98.2% (inactive) | 108 | 91.3 | 151% (active) | 168 | 138 | 118% (inactive) | 94.3% (inactive) | 99.3% (inactive) | 126 | 82.8
7 | CCNC(=O)/C(C#N)=C/c1c(N2CCN(Cc3ccc4c(c3)OCO4)CC2)nc2c(C)cccn2c1=O | 101% (inactive) | 99.2 | 103 | 99.8% (inactive) | 97.2 | 101 | 102% (inactive) | 100% (inactive) | 104% (inactive) | 101 | 104
8 | O=C(Nc1ccccc1)c1ccccc1O | 96.7% (inactive) | 97.3 | 95.6 | 114% (inactive) | 107 | 114 | 99.3% (inactive) | 97.3% (inactive) | 93.1% (inactive) | 95.8 | 92.6
9 | Cn1ncc2c(O/N=C(\N)c3ccc(C(C)(C)C)cc3)ncnc21 | 92.7% (inactive) | 92 | 87.9 | 143% (inactive) | 96.6 | 162 | 121% (inactive) | 106% (inactive) | 182% (active) | 114 | 155
10 | COc1ccc(/C=C/C(=O)NC(=S)NNC(=O)c2cnccn2)cc1 | 105% (inactive) | 91.1 | 79.2 | 166% (active) | 120 | 162 | 140% (inactive) | 78.5% (inactive) | 115% (inactive) | 99.1 | 106
11 | Cc1[nH]c2ccccc2c1C(c1ccccn1)N1CCC(C(N)=O)CC1 (stereo unspecified) | 97.4% (inactive) | 99.1 | 96.6 | 96.7% (inactive) | 99.2 | 97.2 | 98.3% (inactive) | 94.7% (inactive) | 101% (inactive) | 103 | 101
12 | CC(C)c1nnc(-c2ccc(Cl)cc2)c(N(C)C)n1 | 98.9% (inactive) | 99.3 | 97.8 | 98.9% (inactive) | 96 | 99.5 | 103% (inactive) | 106% (inactive) | 100% (inactive) | 101 | 100
13 | COc1cc(CCN2C(=O)c3cccc4cccc(c34)C2=O)c(S(=O)(=O)NCCCO)cc1OC | 99.1% (inactive) | 98.5 | 99.7 | 95.3% (inactive) | 96.5 | 94.6 | 99.5% (inactive) | 93.6% (inactive) | 95% (inactive) | 96.4 | 93.3
14 | [O-][n+]1cccc2c(Br)cc(Br)c(O)c21 | 98.2% (inactive) | 99.6 | 95.6 | 258% (active) | 215 | 251 | 178% (active) | 112% (inactive) | 101% (inactive) | 103 | 95.7
15 | Cc1cccc(OCCCSc2nc3ccc(C)cc3[nH]2)c1 | 92% (inactive) | 89.2 | 92.2 | 124% (inactive) | 115 | 127 | 94.7% (inactive) | 91.6% (inactive) | 79.9% (inactive) | 77.5 | 82.1
16 | C=CCn1c(=O)c(C(=O)Nc2ccccc2C(=O)OCC)c(O)c2ccccc21 | 100% (inactive) | 101 | 101 | 87.2% (inactive) | 86.4 | 89.7 | 99.5% (inactive) | 101% (inactive) | 96.4% (inactive) | 96.4 | 95.6
